Results as given in PubChem BioAssay (Tox21).
Records with an inconclusive call do not appear. Active and inactive are the calls of the source. Unless noted, calls come from the whole dose curve; as a rule, active = well fitted curve in the direction sought with a large enough effect in the repeat runs; inconclusive = weak or mixed curves; inactive = no such curve, though single readings can be large; an effect the other way counts as inactive or inconclusive.

Experiments:
[1] = qHTS assay to identify small molecule antagonists of the sonic hedgehog signaling (Shh) pathway (AID 1259369; calls by dose curve; note: nearly all actives have a fitted effect of over 45% in size)
Outline: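 NIH/3T3-derived 3T3Gli1-Luc cells with stably integrated Gli1-Luc reporter were preincubated 4hr at 37 C, then given compounds in DMSO plus Shh conditioned medium and incubated 24hr. Firefly luciferase luminescence read after 30min reagent at room temperature.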

[2] = molecular target: Estrogen receptor beta (Homo sapiens) (UniProt Q92731); assay: qHTS assay to identify small molecule agonists of the estrogen receptor beta (ER-beta) signaling pathway (AID 1259377; active = well fitted activation curve with a large enough effect in the signal ratio in the repeat runs, not every such curve was filed as active; the % refers to the signal ratio)
Chain of Estrogen receptor beta (Homo sapiens) (Q92731 whole entry, looked up): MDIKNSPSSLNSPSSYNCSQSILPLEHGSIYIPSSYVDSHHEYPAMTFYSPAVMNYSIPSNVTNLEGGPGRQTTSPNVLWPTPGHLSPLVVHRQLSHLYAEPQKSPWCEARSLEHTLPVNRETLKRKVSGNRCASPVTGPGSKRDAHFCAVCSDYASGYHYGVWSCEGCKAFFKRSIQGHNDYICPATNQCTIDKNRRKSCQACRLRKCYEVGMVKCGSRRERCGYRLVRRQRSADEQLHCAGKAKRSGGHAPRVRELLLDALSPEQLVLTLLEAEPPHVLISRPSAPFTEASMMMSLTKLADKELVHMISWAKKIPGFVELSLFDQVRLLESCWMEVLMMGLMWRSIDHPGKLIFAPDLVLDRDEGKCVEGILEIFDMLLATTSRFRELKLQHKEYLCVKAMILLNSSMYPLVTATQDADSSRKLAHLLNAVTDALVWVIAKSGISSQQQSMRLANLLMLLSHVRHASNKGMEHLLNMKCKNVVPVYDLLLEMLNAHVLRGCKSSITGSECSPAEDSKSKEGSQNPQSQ
Outline: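 In HEK293T cells bearing a UAS-beta-lactamase reporter under ER-beta control, DMSO-delivered compounds were incubated for 16 hr at 37C. Activity was detected as fluorescence 2 hours after LiveBLAzer B/G FRET substrate addition.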

[3] = molecular target: Estrogen receptor beta (Homo sapiens) (UniProt Q92731); assay: qHTS assay to identify small molecule antagonists of the estrogen receptor beta (ER-beta) signaling pathway (AID 1259378; active = well fitted inhibition curve with a large enough effect in the signal ratio in the repeat runs, not every such curve was filed as active; the % refers to the signal ratio)
Outline: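 Antagonist mode: compounds added to beta-lactamase reporter HEK293T ER-beta-UAS cells stimulated with E2 (1nM final), 16 hr at 37C. LiveBLAzer B/G FRET substrate, 2 hours room temperature, fluorescence read-out.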

[4] = qHTS assay to identify small molecule agonists of the androgen receptor (AR) signaling pathway in the presence of an antagonist - cell viability counter screen (AID 1259379);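 note: MDA-kb2 human breast cancer cells carrying an MMTV luciferase reporter; series mostly up to about 92 µM; nearly all actives have a fitted effect of over 25% in size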
Outline: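 MDA-kb2 human breast carcinoma cells (stable MMTV-luciferase, AR/GR responsive) were seeded 3,000 cells/well, pre-incubated 5 hr at 37C without CO2, then given 3.0uM nilutamide and compounds at 15 concentrations for 16 hr. Viability was read by CellTiter-Fluor fluorescence.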

[5] = qHTS assay to identify small molecule agonists of the estrogen receptor beta (ER-beta) signaling pathway - cell viability counter screen (AID 1259380); note: nearly all actives have a fitted effect of over 30% in size
Outline: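 ER-beta-UAS-bla HEK293T cells in medium with 2% charcoal-stripped FBS were preincubated 6 hr at 37C, dosed with compound in DMSO for 16 hr, then after the bla read, CellTiter-Glo was added for 30 min at room temperature; luminescence recorded.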

[6] = qHTS assay to identify small molecule antagonists of the estrogen receptor beta (ER-beta) signaling pathway - cell viability counter screen (AID 1259382);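 note: HEK293T cells carrying ER-beta-UAS-bla reporter stimulated with estradiol; series mostly up to about 92 µM; nearly all actives have a fitted effect of over 55% in size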
Outline: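 ER-beta-UAS-bla HEK293T cells (2,000/well, 2% charcoal-stripped FBS) were pre-incubated 6 hr at 37C, then given compound plus 1nM final 17-beta-estradiol for 16 hr. Viability was read in the same wells by CellTiter-Glo luminescence after 30 min at room temperature.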

[7] = qHTS assay to identify small molecule agonists or antagonists of the thyroid stimulating hormone receptor (TSHR) signaling pathway - wild type cell line counter screen (AID 1259384; calls by dose curve)
Outline: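 Counter screen in untransfected Hek293: compounds (15-point titration, triplicate) plus phosphodiesterase inhibitor Ro20-1724 added after 18 h plating; 30 min RT. Intracellular cAMP via competitive d2/cryptate immunoassay, 1 h incubation.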

[8] = molecular target: Thyrotropin receptor (Homo sapiens) (UniProt P16473); assay: qHTS assay to identify small molecule antagonists of the thyroid stimulating hormone receptor (TSHR) signaling pathway (AID 1259385; calls by dose curve; note: nearly all actives have a fitted effect of over 20% in size)
Chain of Thyrotropin receptor (Homo sapiens) (P16473 whole entry, looked up): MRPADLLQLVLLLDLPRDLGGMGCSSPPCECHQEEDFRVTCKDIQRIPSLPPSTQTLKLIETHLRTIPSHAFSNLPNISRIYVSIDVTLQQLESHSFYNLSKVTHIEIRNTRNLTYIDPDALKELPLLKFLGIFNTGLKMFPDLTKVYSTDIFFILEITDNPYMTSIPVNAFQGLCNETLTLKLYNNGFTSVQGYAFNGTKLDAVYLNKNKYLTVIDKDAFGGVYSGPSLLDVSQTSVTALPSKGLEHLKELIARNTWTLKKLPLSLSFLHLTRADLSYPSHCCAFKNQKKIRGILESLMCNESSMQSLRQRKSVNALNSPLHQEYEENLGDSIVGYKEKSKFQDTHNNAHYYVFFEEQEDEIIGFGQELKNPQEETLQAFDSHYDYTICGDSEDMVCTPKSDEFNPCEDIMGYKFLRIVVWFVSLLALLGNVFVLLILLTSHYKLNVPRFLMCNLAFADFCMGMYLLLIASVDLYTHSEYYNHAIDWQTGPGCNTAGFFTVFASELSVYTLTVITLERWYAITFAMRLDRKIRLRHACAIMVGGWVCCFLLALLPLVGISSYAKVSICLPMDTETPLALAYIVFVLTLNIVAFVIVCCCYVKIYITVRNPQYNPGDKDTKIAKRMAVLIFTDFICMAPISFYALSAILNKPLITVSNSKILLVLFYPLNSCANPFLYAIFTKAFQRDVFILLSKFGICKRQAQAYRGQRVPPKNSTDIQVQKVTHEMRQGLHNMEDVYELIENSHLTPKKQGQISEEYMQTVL
Outline: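 Antagonist mode: compound-treated TSHR-expressing HEK293 cells were stimulated with 1.5 ng/mL TSH (final) in presence of Ro20-1724 for 30 min at RT. HTRF cAMP detection after 1 h; each compound tested at 15 concentrations, triplicate.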

[9] = qHTS assay to identify small molecule agonists of the estrogen receptor alpha (ER-alpha) signaling pathway in the presence of an antagonist - cell viability counter screen (AID 1259386);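 note: series mostly up to about 92 µM; cells exposed to compounds for 22 h at 37 °C before the viability read; nearly all actives have a fitted effect of over 30% in size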
Outline: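 VM7Luc4E2 cells (endogenous full-length ER-alpha, 4×ERE-luciferase) were held 5 days in phenol red-free medium with 10% charcoal-stripped FBS, plated, then given 10.0nM ICI-182,780 and compounds at 15 concentrations for 22hr at 37C; viability read by CellTiter-Fluor fluorescence.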

[10] = molecular target: Progesterone receptor (Homo sapiens) (UniProt P06401); assay: qHTS assay to identify small molecule agonists of the progesterone receptor (PR) signaling pathway (AID 1346784; calls by dose curve; note: nearly all actives have a fitted effect of over 30% in size)
Chain of Progesterone receptor (Homo sapiens) (P06401 whole entry, looked up): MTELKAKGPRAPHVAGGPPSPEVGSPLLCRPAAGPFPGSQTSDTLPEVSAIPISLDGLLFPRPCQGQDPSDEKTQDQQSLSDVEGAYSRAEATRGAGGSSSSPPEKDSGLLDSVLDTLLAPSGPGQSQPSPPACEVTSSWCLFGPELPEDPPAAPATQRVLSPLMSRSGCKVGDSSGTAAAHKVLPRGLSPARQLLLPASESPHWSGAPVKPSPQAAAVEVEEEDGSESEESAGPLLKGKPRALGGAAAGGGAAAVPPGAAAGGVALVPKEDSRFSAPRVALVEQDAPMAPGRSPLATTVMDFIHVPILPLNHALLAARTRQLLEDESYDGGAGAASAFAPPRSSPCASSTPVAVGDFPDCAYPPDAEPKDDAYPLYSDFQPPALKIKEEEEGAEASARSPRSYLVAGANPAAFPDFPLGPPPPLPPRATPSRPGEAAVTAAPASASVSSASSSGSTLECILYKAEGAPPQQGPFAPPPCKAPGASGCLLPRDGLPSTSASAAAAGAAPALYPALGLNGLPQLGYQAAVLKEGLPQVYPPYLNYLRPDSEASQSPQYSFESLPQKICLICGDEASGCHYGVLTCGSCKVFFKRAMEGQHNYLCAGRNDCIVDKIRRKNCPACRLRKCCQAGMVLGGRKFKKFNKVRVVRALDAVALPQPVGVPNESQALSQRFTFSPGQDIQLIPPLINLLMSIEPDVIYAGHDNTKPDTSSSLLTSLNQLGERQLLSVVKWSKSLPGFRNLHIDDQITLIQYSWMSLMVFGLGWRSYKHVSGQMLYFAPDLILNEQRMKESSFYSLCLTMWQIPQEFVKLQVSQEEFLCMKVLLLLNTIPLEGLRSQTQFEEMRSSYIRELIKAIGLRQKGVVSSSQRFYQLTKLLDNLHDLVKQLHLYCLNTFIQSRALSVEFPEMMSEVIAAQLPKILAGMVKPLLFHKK
Outline: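 Using charcoal-stripped serum (2%) to limit endogenous steroids, PR-UAS-bla HEK 293T cells received compounds for 16 hr at 37C after 6 hr plating; beta-lactamase FRET fluorescence was recorded following 2 hr substrate loading at room temperature.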

[11] = molecular target: Progesterone receptor (Homo sapiens) (UniProt P06401); assay: qHTS assay to identify small molecule antagonists of the progesterone receptor (PR) signaling pathway (AID 1346795; active = well fitted inhibition curve with a large enough effect in the signal ratio in the repeat runs, not every such curve was filed as active; the % refers to the signal ratio)
Outline: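 Inhibition of R5020-induced (1 nM final) beta-lactamase reporter signal in PR-UAS-bla HEK293T cells was scored by FRET fluorescence after overnight (16 hr) compound treatment.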

[12] = qHTS assay to identify small molecule antagonists of the progesterone receptor (PR) signaling pathway - cell viability counter screen (AID 1346798); note: series mostly up to about 92 µM; nearly all actives have a fitted effect of over 50% in size
Outline: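 ATP content as viability readout: CellTiter-Glo luminescence, 30 min room temperature, in PR-UAS-bla HEK293T cells after 16 hr compound/R5020 treatment at 37C and 5% CO2.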

[13] = qHTS assay to identify small molecule agonists of the progesterone receptor (PR) signaling pathway - cell viability counter screen (AID 1346799; calls by dose curve; note: nearly all actives have a fitted effect of over 45% in size)
Outline: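 Cytotoxicity in PR-bla HEK293T cells: 16 h compound, 37C; CellTiter-Glo added post-FRET read; luminescence after 30 min RT.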

[14] = qHTS assay to identify small molecule antagonists of the TGF-beta/Smad signaling pathway - cell viability counter screen (AID 1346824); note: nearly all actives have a fitted effect of over 50% in size
Outline: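 Cytotoxicity counter-screen run in the same wells as the beta-lactamase Smad reporter read: CellTiter-Glo luminescence after 30 min at room temperature. HEK 293T SBE-bla cells had 5 hr compound exposure at 37 C with TGF-beta1 (0.25 ng/mL stock).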

[15] = qHTS assay to identify small molecule agonists of the TGF-beta/Smad signaling pathway - cell viability counter screen (AID 1346829); note: top concentration of the series differs between compounds; nearly all actives have a fitted effect of over 45% in size
Outline: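 CellTiter-Glo luminescence readout; SBE-bla HEK 293T cells, overnight plating, compound 5 hr at 37 C/5% CO2, then bla substrate 2 hr RT, then CellTiter-Glo 30 min RT.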

[16] = qHTS assay to identify small molecule agonists of the TGF-beta/Smad signaling pathway (AID 1346859; active = well fitted activation curve with a large enough effect in the signal ratio in the repeat runs, not every such curve was filed as active; the % refers to the signal ratio; note: series mostly up to about 77 µM)
Outline: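 Stable Smad binding element-beta-lactamase HEK 293T cells; 5 hr compound exposure at 37 C under 5% CO2; 2 hr room-temperature substrate step; fluorescence excited at 405 nm, collected at 460 nm and 530 nm.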

[17] = molecular target: Thyrotropin-releasing hormone receptor (Homo sapiens) (UniProt P34981); assay: qHTS assay to identify small molecule antagonists of the thyrotropin-releasing hormone receptor (TRHR) signaling pathway (AID 1346877; active = well fitted inhibition curve with a large enough effect in the repeat runs, not every such curve was filed as active; note: series mostly up to about 51 µM)
Chain of Thyrotropin-releasing hormone receptor (Homo sapiens) (P34981 whole entry, looked up): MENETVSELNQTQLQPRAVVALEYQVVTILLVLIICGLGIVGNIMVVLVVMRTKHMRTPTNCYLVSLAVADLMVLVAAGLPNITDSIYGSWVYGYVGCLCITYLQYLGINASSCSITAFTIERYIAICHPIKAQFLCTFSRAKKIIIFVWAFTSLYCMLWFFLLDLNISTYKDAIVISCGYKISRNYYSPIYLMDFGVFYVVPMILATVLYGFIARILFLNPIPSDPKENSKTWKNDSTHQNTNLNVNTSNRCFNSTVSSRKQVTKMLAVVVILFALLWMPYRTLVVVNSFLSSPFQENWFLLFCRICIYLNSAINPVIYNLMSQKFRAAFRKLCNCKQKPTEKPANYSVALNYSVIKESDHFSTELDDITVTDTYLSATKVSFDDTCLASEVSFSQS
Outline: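 TRHR-expressing HEK293 cells were seeded, cultured 18 h at 37 °C, then loaded with calcium dye for 2 h. Compounds were pre-incubated 5 min at room temperature before 1 nM TRH (final) was added, and kinetic fluorescence was recorded for 3 min.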

[18] = molecular target: Thyrotropin-releasing hormone receptor (Homo sapiens) (UniProt P34981); assay: qHTS assay to identify small molecule agonists of the thyrotropin-releasing hormone receptor (TRHR) signaling pathway (AID 1346891; calls by dose curve; note: series mostly up to about 58 µM)
Outline: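 In 1536-format, 1500 TRHR-Hek293 cells per well grew 18 h, took up calcium dye for 2 h at 37 °C, received compound, and were read kinetically; 15-point titrations, triplicates.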

[19] = molecular target: Estrogen receptor (Homo sapiens) (UniProt P03372); assay: qHTS assay to identify small molecule agonists of the estrogen receptor alpha (ER-alpha) signaling pathway in the presence of an antagonist (AID 1259383; calls by dose curve; note: top concentration of the series differs between compounds; nearly all actives have a fitted effect of over 15% in size)
Chain of Estrogen receptor (Homo sapiens) (P03372 whole entry, looked up): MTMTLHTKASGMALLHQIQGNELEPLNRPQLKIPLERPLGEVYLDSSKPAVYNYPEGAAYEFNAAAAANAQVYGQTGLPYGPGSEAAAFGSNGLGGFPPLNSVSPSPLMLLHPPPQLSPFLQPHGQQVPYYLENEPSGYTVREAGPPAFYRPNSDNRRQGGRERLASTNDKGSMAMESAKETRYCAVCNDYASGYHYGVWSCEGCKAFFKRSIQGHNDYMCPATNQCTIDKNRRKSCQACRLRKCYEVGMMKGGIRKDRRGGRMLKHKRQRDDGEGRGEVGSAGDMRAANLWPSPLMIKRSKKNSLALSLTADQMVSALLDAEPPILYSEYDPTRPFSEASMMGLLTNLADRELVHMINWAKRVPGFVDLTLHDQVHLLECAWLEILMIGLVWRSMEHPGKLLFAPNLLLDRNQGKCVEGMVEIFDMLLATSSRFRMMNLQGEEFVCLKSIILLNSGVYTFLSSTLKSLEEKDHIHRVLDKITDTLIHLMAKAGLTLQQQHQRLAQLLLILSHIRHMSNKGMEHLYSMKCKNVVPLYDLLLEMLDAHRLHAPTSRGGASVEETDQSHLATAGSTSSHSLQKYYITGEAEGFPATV
Outline: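 VM7Luc4E2 cells (endogenous full-length ER-alpha, 4×ERE-luciferase) were precultured 5 days in phenol red-free medium with 10% charcoal-stripped FBS, given 10.0nM ICI-182,780 (final), then treated with compounds at 15 concentrations for 22hr at 37C; luminescence read with ONE-Glo.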
% is set by controls: 0 for no effect and ±100 for the full control effect.

NCCc1cnc[nH]1
inactive: Potency [1] | outcome [2] | outcome [3] | Potency [4] | Potency [5] | Potency [6] | outcome [7] | Potency [8] | Potency [9] | Potency [10] | Potency [11] | Potency [12] | Potency [13] | Potency [14] | outcome [15] | outcome [16] | outcome [17] | outcome [18]

CC[N+](C)(C)c1cccc(O)c1
inactive: Potency [1] | outcome [2] | outcome [3] | Potency [4] | Potency [6] | outcome [7] | Potency [8] | Potency [9] | Potency [10] | Potency [12] | Potency [13] | Potency [14] | outcome [15] | outcome [16]

NC(CSCC(=O)O)C(=O)O (stereo not drawn)
inactive: Potency [1] | outcome [2] | outcome [3] | Potency [4] | Potency [6] | Potency [19] | Potency [9] | Potency [11] | Potency [12] | Potency [13] | Potency [14] | outcome [15] | outcome [16] | outcome [17] | outcome [18]

CCOC(=O)c1cccc(N)c1
inactive: Potency [1] | outcome [2] | outcome [3] | Potency [4] | Potency [6] | Potency [19] | outcome [7] | Potency [8] | Potency [9] | Potency [10] | Potency [11] | Potency [12] | Potency [13] | Potency [14] | outcome [15] | outcome [16] | outcome [17] | outcome [18]

CCC(=O)OC(C)c1ccccc1 (stereo not drawn)
inactive: Potency [1] | outcome [2] | outcome [3] | Potency [4] | Potency [6] | Potency [19] | outcome [7] | Potency [8] | Potency [9] | Potency [10] | Potency [11] | Potency [12] | Potency [13] | Potency [14] | outcome [15] | outcome [16] | outcome [17] | outcome [18]

O=C1CCCC(=O)C1
inactive: Potency [1] | outcome [2] | outcome [3] | Potency [4] | Potency [6] | Potency [9] | Potency [10] | Potency [11] | Potency [12] | Potency [13] | Potency [14] | outcome [16] | outcome [17] | outcome [18]

Nc1ccc(S(=O)(=O)Nc2ccnn2-c2ccccc2)cc1
inactive: Potency [1] | activity, negative = inhibition [3] 0.746% [at 19 µM] | activity change, negative = cytotoxicity [4] -0.249% [at 19 µM] | activity change, negative = cytotoxicity [5] 9.8% [at 19 µM] | activity change, negative = cytotoxicity [6] 5.67% [at 19 µM] | activation [19] -0.0289% [at 19 µM] | cAMP activity change [7] 3.46% [at 18.9 µM] | activity change, negative = inhibition [8] 0.942% [at 19 µM] | activity change, negative = cytotoxicity [9] 1.05% [at 19 µM] | Potency [11] | viability change, negative = cytotoxic [14] 6.26% [at 15.8 µM] | activity change, negative = cytotoxicity [15] 13.7% [at 15.8 µM] | activation [16] -0.937% [at 15.8 µM] | activity, negative = inhibition [17] 2.52% [at 10.5 µM] | activation [18] -0.182% [at 11.8 µM]

NCCCNCCSP(=O)(O)O
inactive: activity change, negative = inhibition [1] 21.5% [at 8.39 µM] | activation [2] -1.24% [at 8.39 µM] | activity, negative = inhibition [3] 13.1% [at 8.39 µM] | activity change, negative = cytotoxicity [4] 9.45% [at 8.39 µM] | activity change, negative = cytotoxicity [6] 1.8% [at 8.39 µM] | activation [19] -0.349% [at 8.39 µM] | cAMP activity change [7] -0.261% [at 8.39 µM] | activity change, negative = inhibition [8] -3.62% [at 8.39 µM] | activity change, negative = cytotoxicity [9] -0.352% [at 8.39 µM] | activity change, negative = cytotoxicity [12] 1.3% [at 8.39 µM] | activity change, negative = cytotoxicity [13] 17.5% [at 8.39 µM] | viability change, negative = cytotoxic [14] 10.3% [at 6.97 µM] | activity change, negative = cytotoxicity [15] -10% [at 6.97 µM] | activation [16] 0.256% [at 6.97 µM] | activity, negative = inhibition [17] 2.65% [at 4.65 µM] | activation [18] -0.402% [at 5.23 µM]
